Calls of active or inactive are those of the source. How the source made its calls: active means hit-call score of the fitted dose curve at least 0.9, where 1 is the maximum; inactive means score below 0.9.
Tests used:
[1] = ATG_GLI_CIS: Attagene CIS-FACTORIAL HepG2 Assay for human Zinc Finger Protein GLI1 (AID 2282945); details: HepG2, Attagene cis-factorial reporter mRNA, GLI element; actives raise or lower the signal
Outline: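 HepG2 cells transiently transfected with cis-promoter multiplexed reporter units report endogenous transcription factor activity. After 24 h chemical exposure, reporter mRNA was quantified by RT-PCR, 6-FAM labelling, HpaI digestion and capillary electrophoresis, with bidirectional fitting against DMSO.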

[2] = ATG_ISRE_CIS: Attagene CIS-FACTORIAL HepG2 Assay for human Interferon Regulatory Factor 1 (IRF1) binding to an Interferon-Stimulated Response Element (ISRE) (AID 2282948); details: HepG2 ISRE cis-reporter (Attagene), mRNA transcription readout; actives raise or lower the signal
Outline: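 Transfected HepG2 (multiple reporter transcription units, cis elements) dosed 24 h. RNA → oligo(dT) RT → PCR → 6-FAM primer extension → HpaI → CE. DMSO = negative control/baseline.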

[3] = ATG_M_06_CIS: Attagene CIS-FACTORIAL HepG2 Assay for M06 Transcription Factor (Internal Marker) (AID 2282950); details: HepG2 Attagene CIS-FACTORIAL M06 internal marker reporter; actives raise or lower the signal
Outline: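 Cells (HepG2, transiently carrying cis-driven reporter units) receive chemical for 24 h before RNA isolation. Reporter cDNA is PCR-amplified, FAM-labelled by primer extension, HpaI-digested and sized on a capillary analyser.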

[4] = molecular target: Hypoxia-inducible factor 1-alpha (Homo sapiens) (UniProt Q16665); test: ATG_HIF1a_CIS: Attagene CIS-FACTORIAL HepG2 Assay for human Hypoxia Inducible Factor 1 (HIF1A) (AID 2282951); details: HepG2 Attagene cis-factorial HIF1a reporter transcription; actives raise or lower the signal
Hypoxia-inducible factor 1-alpha (Homo sapiens), sequence (Q16665 whole entry, looked up): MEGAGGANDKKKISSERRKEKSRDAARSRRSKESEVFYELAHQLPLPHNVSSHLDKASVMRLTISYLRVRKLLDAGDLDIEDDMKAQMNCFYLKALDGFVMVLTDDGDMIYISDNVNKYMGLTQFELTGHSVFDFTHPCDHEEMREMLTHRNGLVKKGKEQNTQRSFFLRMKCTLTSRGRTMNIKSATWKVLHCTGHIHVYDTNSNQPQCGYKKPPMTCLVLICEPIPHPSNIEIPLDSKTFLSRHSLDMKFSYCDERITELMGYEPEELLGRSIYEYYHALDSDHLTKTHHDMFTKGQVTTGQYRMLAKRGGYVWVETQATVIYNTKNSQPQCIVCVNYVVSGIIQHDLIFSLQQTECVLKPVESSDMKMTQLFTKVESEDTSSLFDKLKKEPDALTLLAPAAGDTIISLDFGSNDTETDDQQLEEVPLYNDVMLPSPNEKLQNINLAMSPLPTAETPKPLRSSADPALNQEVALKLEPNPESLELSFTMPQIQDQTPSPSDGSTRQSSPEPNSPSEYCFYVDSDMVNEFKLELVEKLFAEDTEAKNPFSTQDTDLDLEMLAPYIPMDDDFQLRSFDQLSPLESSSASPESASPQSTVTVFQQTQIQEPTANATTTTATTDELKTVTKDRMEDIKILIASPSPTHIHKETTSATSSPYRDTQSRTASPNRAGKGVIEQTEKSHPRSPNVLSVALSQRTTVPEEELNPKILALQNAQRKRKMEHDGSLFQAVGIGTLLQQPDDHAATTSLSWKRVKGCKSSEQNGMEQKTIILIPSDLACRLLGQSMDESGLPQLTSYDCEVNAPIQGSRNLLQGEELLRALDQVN
Outline: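 HepG2, transient cis-reporter library, 24 h dosing. RNA → RT (oligo dT) → PCR → 6-FAM primer extension → HpaI → CE. Bidirectional curve fit vs DMSO.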

[5] = molecular target: Hepatocyte nuclear factor 6 (Homo sapiens) (UniProt Q9UBC0); test: ATG_HNF6_CIS: Attagene CIS-FACTORIAL HepG2 Assay for human Hepatocyte Nuclear Factor 6 (HNF6) (AID 2282952); details: HepG2 Attagene cis-factorial HNF6 reporter transcription; actives raise or lower the signal
Hepatocyte nuclear factor 6 (Homo sapiens), sequence (Q9UBC0 whole entry, looked up, the tested form may be a part): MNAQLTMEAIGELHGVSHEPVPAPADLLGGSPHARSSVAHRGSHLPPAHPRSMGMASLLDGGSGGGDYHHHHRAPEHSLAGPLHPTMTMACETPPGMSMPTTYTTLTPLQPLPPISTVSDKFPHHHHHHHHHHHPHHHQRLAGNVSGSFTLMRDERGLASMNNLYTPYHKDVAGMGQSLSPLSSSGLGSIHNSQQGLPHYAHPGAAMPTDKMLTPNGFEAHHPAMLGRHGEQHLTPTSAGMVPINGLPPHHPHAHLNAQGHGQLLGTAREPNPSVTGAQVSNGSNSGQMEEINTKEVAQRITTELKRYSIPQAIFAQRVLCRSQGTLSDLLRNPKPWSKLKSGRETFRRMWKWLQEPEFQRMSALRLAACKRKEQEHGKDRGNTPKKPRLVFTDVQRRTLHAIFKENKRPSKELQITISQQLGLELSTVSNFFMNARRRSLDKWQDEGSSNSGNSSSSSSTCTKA
Outline: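 Reporter mRNA induction or loss in HepG2 after 24 h exposure; transient cis-MRTU transfection; fragments quantified by capillary electrophoresis; bidirectional analysis, DMSO as negative control.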

[6] = molecular target: Heat shock factor protein 1 (Homo sapiens) (UniProt Q00613); test: ATG_HSE_CIS: Attagene CIS-FACTORIAL HepG2 Assay for human Heat Shock Transcription Factor 1 (HSE) (AID 2282953); details: HepG2 HSE cis-reporter, Attagene RNA transcription; actives raise or lower the signal
Heat shock factor protein 1 (Homo sapiens), sequence (Q00613 whole entry, looked up): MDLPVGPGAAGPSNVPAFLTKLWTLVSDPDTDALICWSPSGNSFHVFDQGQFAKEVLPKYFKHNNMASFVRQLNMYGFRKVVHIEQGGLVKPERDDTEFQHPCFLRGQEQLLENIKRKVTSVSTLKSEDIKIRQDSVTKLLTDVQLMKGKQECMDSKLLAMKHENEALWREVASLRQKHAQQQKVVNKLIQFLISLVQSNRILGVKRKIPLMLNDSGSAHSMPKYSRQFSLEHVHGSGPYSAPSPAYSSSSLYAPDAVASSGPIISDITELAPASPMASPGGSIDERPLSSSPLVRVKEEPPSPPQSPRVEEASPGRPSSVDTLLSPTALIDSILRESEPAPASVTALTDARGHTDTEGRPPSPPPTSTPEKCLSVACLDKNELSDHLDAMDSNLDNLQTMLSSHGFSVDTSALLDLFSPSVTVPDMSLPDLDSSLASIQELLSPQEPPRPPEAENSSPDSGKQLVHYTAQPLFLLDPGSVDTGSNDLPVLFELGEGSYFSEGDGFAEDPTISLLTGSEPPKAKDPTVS
Outline: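 Liver-derived HepG2 cells carry transiently introduced multiple reporter units governed by cis promoters. Reporter RNA measured 24 h post-dose through reverse transcription, PCR amplification, fluorescent labelling and capillary electrophoresis, normalised to DMSO.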

[7] = ATG_MRE_CIS: Attagene CIS-FACTORIAL HepG2 Assay for human Metal Responsive Element (MRE) (AID 2282954); details: HepG2 MRE cis-reporter transcription, Attagene multiplex; actives raise or lower the signal
Outline: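 HepG2 cells transiently transfected with multiple cis-element reporter units measure endogenous MTF1-driven transcription. After 24 h compound exposure, reporter mRNA is quantified by RT-PCR with 6-FAM labelling, HpaI digestion and capillary electrophoresis; bidirectional fits versus DMSO.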

[8] = ATG_M_32_CIS: Attagene CIS-FACTORIAL HepG2 Assay for M32 Transcription Factor (Internal Marker) (AID 2282949); details: HepG2 Attagene cis-factorial M32 reporter, mRNA; actives raise or lower the signal;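 further: background control marker of the multiplexed CIS panel rather than a real target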
Outline: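 Internal background marker read-out: RT-PCR/capillary electrophoresis fluorescence of reporter transcripts from transiently transfected HepG2 cells after 24 h chemical exposure. Activity fitted bidirectionally relative to DMSO negative control.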

Row | Structure (SMILES) | outcome [1] | AC50 [2] | outcome [3] | outcome [4] | outcome [5] | outcome [6] | AC50 [7] | outcome [2] | outcome [8] | outcome [7] | AC50 [1] | AC50 [6]
1 | C=CC(=O)OCC(C)OCC(C)OCC(C)OC(=O)C=C (configuration not stated) | inactive | 86.1 µM (active) | inactive | inactive | inactive | inactive | 46.1 µM (active) | – | – | – | – | –
2 | CC(C)COC(=O)CC(C(=O)OCC(C)C)S(=O)(=O)O (configuration not stated) | inactive | – | inactive | inactive | inactive | inactive | – | inactive | inactive | inactive | – | –
3 | COCC(=O)O | inactive | – | inactive | inactive | inactive | inactive | – | inactive | inactive | inactive | – | –
4 | CCCC=C(C=O)CC | inactive | – | inactive | inactive | inactive | inactive | – | inactive | – | inactive | – | –
5 | CCCC/C=C/C=C\C=O | – | 100 µM (active) | inactive | inactive | inactive | – | 100 µM (active) | – | inactive | – | 128 µM (active) | –
6 | CC(C)(C)N | inactive | – | – | inactive | inactive | inactive | – | inactive | inactive | inactive | – | –
7 | Nc1cccc(N)n1 | inactive | – | – | inactive | inactive | inactive | – | inactive | – | inactive | – | –
8 | CC(C)C(=O)OCCOc1ccccc1 | inactive | – | inactive | inactive | inactive | inactive | – | inactive | inactive | inactive | – | –
9 | COC(=O)c1ccccc1C | inactive | – | inactive | inactive | inactive | inactive | – | inactive | inactive | inactive | – | –
10 | CCCCC(CC)COC(=O)/C=C/c1ccc(OC)cc1 (configuration not stated) | inactive | – | inactive | inactive | inactive | inactive | – | inactive | inactive | inactive | – | –
11 | CC(C)CCOCc1ccccc1 | inactive | – | inactive | inactive | inactive | inactive | – | inactive | inactive | inactive | – | –
12 | COC(=O)c1ccc(C(=O)OC)c(C(=O)OC)c1 | inactive | – | inactive | inactive | inactive | inactive | – | inactive | inactive | inactive | – | –
13 | C=C(C)OC(C)=O | inactive | – | inactive | inactive | – | inactive | – | inactive | inactive | inactive | – | –
14 | CCCCCCO | inactive | – | inactive | inactive | inactive | inactive | – | inactive | inactive | inactive | – | –
15 | CC1=CCC2CC1C2(C)C (configuration not stated) | inactive | – | inactive | inactive | inactive | inactive | – | inactive | inactive | inactive | – | –
16 | C=Cc1cccc(C)c1 | inactive | – | inactive | inactive | inactive | inactive | – | inactive | inactive | inactive | – | –
17 | C=C(C)[C@@H]1CC=C(C)CC1 | inactive | – | inactive | inactive | inactive | inactive | – | inactive | inactive | inactive | – | –
18 | COc1cc(O)c(C(=O)c2ccccc2)cc1S(=O)(=O)O | inactive | – | inactive | inactive | – | inactive | – | inactive | inactive | inactive | – | –
19 | C=C(C)C1CC=C(C)CC1 (configuration not stated) | inactive | – | inactive | inactive | inactive | inactive | – | inactive | inactive | inactive | – | –
20 | CC(C)(C)C1CCC(=O)CC1 | inactive | – | inactive | inactive | inactive | – | – | inactive | inactive | inactive | – | 156 µM (active)

Reference: PubChem BioAssay (EPA / NIEHS)
